From article PMC7862700, “An all-to-all approach to the identification of sequence-specific readers for epigenetic DNA modifications on cytosine”

Columns and labels:
Assay in all cases: DAPPL (digital affinity profiling via proximity ligation, sequencing); 10 mM Tris-HCl pH 7.5, 50 mM NaCl, 1 mM DTT, 4% glycerol, room temperature, 30 min; GST-TFs on glutathione beads, 16-mer random dsDNA library, 0.1% formaldehyde crosslink after washing; high values mean tight binding
FEV = biological target: T1, FEV (Homo sapiens, UniProt Q99581 1-238); conditions: protein: recombinant; tags: N-terminal GST; dsDNA, one strand shown
T1 sequence: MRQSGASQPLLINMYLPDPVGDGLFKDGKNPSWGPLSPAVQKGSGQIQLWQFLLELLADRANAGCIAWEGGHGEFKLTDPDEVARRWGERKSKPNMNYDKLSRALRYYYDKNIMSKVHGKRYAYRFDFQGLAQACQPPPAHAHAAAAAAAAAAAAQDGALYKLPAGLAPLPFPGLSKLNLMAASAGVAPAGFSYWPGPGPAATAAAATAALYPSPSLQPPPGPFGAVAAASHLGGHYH
Summary of the method: (§1)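 Yeast served to express human transcription factors as GST fusions, which were then captured on glutathione beads and labelled with DNA barcodes. Pooled with a tag-only sample, they were incubated with 200 nmole of a 16-mer random double-stranded DNA library for 30 min at room temperature in Tris/NaCl/DTT/glycerol buffer, washed, crosslinked with 0.1% formaldehyde, ligated by proximity, amplified by PCR and sequenced. Dividing each hexamer's read frequency for a factor by its frequency for the tag-only sample gives the binding signal.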

ETV5 = ETV5 (Homo sapiens, UniProt P41161 1-510); conditions: protein: recombinant; tags: N-terminal GST; dsDNA, one strand shown
Chain of ETV5 (P41161 whole entry): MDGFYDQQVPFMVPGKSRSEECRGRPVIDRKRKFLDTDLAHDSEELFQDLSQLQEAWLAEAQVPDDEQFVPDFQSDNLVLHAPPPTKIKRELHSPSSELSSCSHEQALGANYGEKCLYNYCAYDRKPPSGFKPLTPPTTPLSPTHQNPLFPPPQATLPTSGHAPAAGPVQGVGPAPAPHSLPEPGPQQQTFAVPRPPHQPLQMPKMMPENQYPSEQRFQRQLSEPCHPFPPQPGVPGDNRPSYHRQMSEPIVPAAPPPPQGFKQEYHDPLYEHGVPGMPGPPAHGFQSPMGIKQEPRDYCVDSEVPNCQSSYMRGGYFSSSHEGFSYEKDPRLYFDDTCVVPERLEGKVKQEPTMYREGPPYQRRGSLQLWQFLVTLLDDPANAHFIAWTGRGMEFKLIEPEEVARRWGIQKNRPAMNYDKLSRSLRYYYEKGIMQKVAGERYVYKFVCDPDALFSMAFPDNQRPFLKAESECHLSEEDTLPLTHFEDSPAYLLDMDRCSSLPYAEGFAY
Summary of the method: as §1

HSF1 = HSF1 (Homo sapiens, UniProt Q00613 1-529); conditions: protein: recombinant; tags: N-terminal GST; chain copies: 3; dsDNA, one strand shown
Chain of HSF1 (Q00613 whole entry): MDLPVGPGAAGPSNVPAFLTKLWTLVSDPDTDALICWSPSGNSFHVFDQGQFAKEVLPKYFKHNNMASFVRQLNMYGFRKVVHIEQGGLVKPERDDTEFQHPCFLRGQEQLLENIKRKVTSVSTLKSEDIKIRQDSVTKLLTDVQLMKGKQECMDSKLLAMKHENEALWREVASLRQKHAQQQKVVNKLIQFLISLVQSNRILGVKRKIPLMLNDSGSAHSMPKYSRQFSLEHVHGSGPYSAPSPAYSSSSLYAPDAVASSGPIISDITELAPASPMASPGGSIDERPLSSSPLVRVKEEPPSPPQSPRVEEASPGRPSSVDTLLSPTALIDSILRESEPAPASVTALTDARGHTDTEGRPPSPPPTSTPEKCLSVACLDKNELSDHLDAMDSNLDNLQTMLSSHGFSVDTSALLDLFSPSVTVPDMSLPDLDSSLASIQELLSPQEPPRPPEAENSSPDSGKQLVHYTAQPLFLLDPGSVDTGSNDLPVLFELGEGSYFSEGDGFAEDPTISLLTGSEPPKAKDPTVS
Summary of the method: as §1

SPIC = biological target: T2, SPIC (Homo sapiens, UniProt Q8N5J4 1-248); conditions: protein: recombinant; tags: N-terminal GST; dsDNA, one strand shown
T2 sequence: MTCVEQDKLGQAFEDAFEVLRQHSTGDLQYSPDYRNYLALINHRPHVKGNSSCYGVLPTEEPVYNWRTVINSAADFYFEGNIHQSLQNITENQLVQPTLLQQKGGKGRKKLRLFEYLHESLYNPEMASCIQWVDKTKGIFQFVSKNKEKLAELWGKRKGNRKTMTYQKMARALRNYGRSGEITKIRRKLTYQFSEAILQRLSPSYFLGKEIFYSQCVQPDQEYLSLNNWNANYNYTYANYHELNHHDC
Summary of the method: as §1

ELF4 = ELF4 (Homo sapiens, UniProt Q99607 1-663); conditions: protein: recombinant; tags: N-terminal GST; dsDNA, one strand shown
Chain of ELF4 (Q99607 whole entry): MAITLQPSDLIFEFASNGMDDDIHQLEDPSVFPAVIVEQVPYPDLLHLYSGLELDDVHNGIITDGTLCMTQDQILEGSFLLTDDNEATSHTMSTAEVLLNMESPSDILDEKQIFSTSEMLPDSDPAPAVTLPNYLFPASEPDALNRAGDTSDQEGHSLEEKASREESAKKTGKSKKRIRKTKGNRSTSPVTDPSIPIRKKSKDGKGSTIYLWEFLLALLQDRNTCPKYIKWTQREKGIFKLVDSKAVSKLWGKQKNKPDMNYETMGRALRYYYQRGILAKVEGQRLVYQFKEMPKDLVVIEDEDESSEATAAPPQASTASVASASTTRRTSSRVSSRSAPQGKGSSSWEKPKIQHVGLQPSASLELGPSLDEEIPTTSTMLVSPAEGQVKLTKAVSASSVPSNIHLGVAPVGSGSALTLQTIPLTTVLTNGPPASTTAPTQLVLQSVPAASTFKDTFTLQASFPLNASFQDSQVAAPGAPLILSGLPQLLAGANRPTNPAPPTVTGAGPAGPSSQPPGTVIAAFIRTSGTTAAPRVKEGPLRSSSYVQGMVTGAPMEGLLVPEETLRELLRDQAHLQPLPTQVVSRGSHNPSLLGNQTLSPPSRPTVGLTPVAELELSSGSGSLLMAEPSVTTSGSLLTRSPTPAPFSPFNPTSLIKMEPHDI
Summary of the method: as §1

ELK4 = biological target: T3, ELK4 (Homo sapiens, UniProt P28324-2 1-405); conditions: protein: recombinant; tags: N-terminal GST; dsDNA, one strand shown
T3 sequence: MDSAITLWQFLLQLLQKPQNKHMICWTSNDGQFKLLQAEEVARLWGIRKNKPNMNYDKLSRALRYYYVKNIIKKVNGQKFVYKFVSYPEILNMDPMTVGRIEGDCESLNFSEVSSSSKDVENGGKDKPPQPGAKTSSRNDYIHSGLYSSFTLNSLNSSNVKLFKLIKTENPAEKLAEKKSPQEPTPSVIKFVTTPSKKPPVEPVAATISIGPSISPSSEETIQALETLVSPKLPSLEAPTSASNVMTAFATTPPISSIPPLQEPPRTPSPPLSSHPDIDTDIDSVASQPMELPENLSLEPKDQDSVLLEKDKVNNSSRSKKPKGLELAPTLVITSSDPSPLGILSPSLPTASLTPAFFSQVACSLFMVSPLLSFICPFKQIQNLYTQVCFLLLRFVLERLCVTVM
Summary of the method: as §1

ETV2 = biological target: T4, ETV2 (Homo sapiens, UniProt O00321 1-342); conditions: protein: recombinant; tags: N-terminal GST; dsDNA, one strand shown
T4 sequence: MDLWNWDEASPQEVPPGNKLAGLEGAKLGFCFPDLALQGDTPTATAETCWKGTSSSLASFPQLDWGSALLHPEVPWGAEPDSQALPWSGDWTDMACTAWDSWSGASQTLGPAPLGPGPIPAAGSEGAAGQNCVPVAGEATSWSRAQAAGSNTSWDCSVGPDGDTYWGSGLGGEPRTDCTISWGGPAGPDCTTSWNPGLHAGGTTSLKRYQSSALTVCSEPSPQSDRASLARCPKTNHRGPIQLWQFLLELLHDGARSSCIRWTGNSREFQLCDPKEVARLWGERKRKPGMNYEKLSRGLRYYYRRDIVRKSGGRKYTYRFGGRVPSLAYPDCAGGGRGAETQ
Summary of the method: as §1

ELF3 = biological target: T5, ELF3 (Homo sapiens, UniProt P78545 1-371); conditions: protein: recombinant; tags: N-terminal GST; dsDNA, one strand shown
T5 sequence: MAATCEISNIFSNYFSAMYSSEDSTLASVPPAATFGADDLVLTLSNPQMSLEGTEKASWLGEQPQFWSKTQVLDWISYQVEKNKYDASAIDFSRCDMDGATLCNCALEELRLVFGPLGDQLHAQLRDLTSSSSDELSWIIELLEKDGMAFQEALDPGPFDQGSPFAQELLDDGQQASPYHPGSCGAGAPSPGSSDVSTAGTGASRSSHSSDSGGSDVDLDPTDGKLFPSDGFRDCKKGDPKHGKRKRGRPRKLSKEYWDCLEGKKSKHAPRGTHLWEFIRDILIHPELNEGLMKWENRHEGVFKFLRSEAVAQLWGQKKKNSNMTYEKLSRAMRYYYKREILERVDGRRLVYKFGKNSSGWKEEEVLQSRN
Summary of the method: as §1

CRX = CRX (Homo sapiens, UniProt O43186 1-299); conditions: protein: recombinant; tags: N-terminal GST; dsDNA, one strand shown
Chain of CRX (O43186 whole entry): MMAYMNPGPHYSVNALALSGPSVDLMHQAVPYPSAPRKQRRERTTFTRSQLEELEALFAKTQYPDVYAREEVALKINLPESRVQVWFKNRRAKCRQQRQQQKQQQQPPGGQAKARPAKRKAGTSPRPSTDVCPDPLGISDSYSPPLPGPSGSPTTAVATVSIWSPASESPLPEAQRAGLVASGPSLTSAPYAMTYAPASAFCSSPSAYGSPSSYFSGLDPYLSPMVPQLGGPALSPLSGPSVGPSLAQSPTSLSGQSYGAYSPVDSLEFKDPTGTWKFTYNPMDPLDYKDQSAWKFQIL
Summary of the method: as §1

ETV1 = ETV1 (Homo sapiens, UniProt P50549 1-477); conditions: protein: recombinant; tags: N-terminal GST; dsDNA, one strand shown
Chain of ETV1 (P50549 whole entry): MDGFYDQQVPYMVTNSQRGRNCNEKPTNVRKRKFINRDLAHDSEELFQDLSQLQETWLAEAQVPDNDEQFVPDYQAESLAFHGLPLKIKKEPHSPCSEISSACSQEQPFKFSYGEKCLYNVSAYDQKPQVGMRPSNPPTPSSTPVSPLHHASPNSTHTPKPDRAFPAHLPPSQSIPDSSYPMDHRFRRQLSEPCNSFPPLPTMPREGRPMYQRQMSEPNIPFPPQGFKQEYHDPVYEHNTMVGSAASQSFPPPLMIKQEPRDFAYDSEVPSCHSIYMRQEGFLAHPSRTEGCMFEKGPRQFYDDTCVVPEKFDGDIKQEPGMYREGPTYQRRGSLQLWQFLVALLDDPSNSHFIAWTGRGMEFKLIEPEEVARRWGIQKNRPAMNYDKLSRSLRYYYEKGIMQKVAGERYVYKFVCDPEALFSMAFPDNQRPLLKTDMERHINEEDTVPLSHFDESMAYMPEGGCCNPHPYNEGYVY
Summary of the method: as §1

## TTTGGG
FEV
  binding signal: 1.31 fold enrichment (6-mer frequency, TF over GST control)
ETV5
  binding signal: 1.39 fold enrichment (6-mer frequency, TF over GST control)
HSF1
  binding signal: 1.36 fold enrichment (6-mer frequency, TF over GST control)
SPIC
  binding signal: 1.16 fold enrichment (6-mer frequency, TF over GST control)
ELF4
  binding signal: 1.41 fold enrichment (6-mer frequency, TF over GST control)
ELK4
  binding signal: 1.41 fold enrichment (6-mer frequency, TF over GST control)
ETV2
  binding signal: 1.42 fold enrichment (6-mer frequency, TF over GST control)
ELF3
  binding signal: 1.7 fold enrichment (6-mer frequency, TF over GST control)
CRX
  binding signal: 1.57 fold enrichment (6-mer frequency, TF over GST control)
ETV1
  binding signal: 1.43 fold enrichment (6-mer frequency, TF over GST control)

## TGCATT
FEV
  binding signal: 1.38 fold enrichment (6-mer frequency, TF over GST control)
ETV5
  binding signal: 1.3 fold enrichment (6-mer frequency, TF over GST control)
HSF1
  binding signal: 1.24 fold enrichment (6-mer frequency, TF over GST control)
SPIC
  binding signal: 1.44 fold enrichment (6-mer frequency, TF over GST control)
ELF4
  binding signal: 1.36 fold enrichment (6-mer frequency, TF over GST control)
ELK4
  binding signal: 1.38 fold enrichment (6-mer frequency, TF over GST control)
ETV2
  binding signal: 1.39 fold enrichment (6-mer frequency, TF over GST control)
ELF3
  binding signal: 1.49 fold enrichment (6-mer frequency, TF over GST control)
CRX
  binding signal: 1.32 fold enrichment (6-mer frequency, TF over GST control)
ETV1
  binding signal: 1.32 fold enrichment (6-mer frequency, TF over GST control)

## CATTCG
FEV
  binding signal: 1.17 fold enrichment (6-mer frequency, TF over GST control)
ETV5
  binding signal: 1.09 fold enrichment (6-mer frequency, TF over GST control)
HSF1
  binding signal: 1.64 fold enrichment (6-mer frequency, TF over GST control)
SPIC
  binding signal: 1.3 fold enrichment (6-mer frequency, TF over GST control)
ELF4
  binding signal: 1.18 fold enrichment (6-mer frequency, TF over GST control)
ELK4
  binding signal: 1.05 fold enrichment (6-mer frequency, TF over GST control)
ETV2
  binding signal: 1.22 fold enrichment (6-mer frequency, TF over GST control)
ELF3
  binding signal: 1.25 fold enrichment (6-mer frequency, TF over GST control)
CRX
  binding signal: 1.14 fold enrichment (6-mer frequency, TF over GST control)
ETV1
  binding signal: 1.16 fold enrichment (6-mer frequency, TF over GST control)

## TATTGC
FEV
  binding signal: 1.33 fold enrichment (6-mer frequency, TF over GST control)
ETV5
  binding signal: 1.34 fold enrichment (6-mer frequency, TF over GST control)
HSF1
  binding signal: 1.21 fold enrichment (6-mer frequency, TF over GST control)
SPIC
  binding signal: 1.5 fold enrichment (6-mer frequency, TF over GST control)
ELF4
  binding signal: 1.41 fold enrichment (6-mer frequency, TF over GST control)
ELK4
  binding signal: 1.29 fold enrichment (6-mer frequency, TF over GST control)
ETV2
  binding signal: 1.22 fold enrichment (6-mer frequency, TF over GST control)
ELF3
  binding signal: 1.2 fold enrichment (6-mer frequency, TF over GST control)
CRX
  binding signal: 1.47 fold enrichment (6-mer frequency, TF over GST control)
ETV1
  binding signal: 1.45 fold enrichment (6-mer frequency, TF over GST control)

## GCTCTT
FEV
  binding signal: 1.48 fold enrichment (6-mer frequency, TF over GST control)
ETV5
  binding signal: 1.53 fold enrichment (6-mer frequency, TF over GST control)
HSF1
  binding signal: 1.34 fold enrichment (6-mer frequency, TF over GST control)
SPIC
  binding signal: 1.31 fold enrichment (6-mer frequency, TF over GST control)
ELF4
  binding signal: 1.56 fold enrichment (6-mer frequency, TF over GST control)
ELK4
  binding signal: 1.41 fold enrichment (6-mer frequency, TF over GST control)
ETV2
  binding signal: 1.61 fold enrichment (6-mer frequency, TF over GST control)
ELF3
  binding signal: 1.58 fold enrichment (6-mer frequency, TF over GST control)
CRX
  binding signal: 1.55 fold enrichment (6-mer frequency, TF over GST control)
ETV1
  binding signal: 1.54 fold enrichment (6-mer frequency, TF over GST control)

## AAGCTA
FEV
  binding signal: 1.13 fold enrichment (6-mer frequency, TF over GST control)
ETV5
  binding signal: 1.17 fold enrichment (6-mer frequency, TF over GST control)
HSF1
  binding signal: 1.29 fold enrichment (6-mer frequency, TF over GST control)
SPIC
  binding signal: 1.13 fold enrichment (6-mer frequency, TF over GST control)
ELF4
  binding signal: 1.2 fold enrichment (6-mer frequency, TF over GST control)
ELK4
  binding signal: 1.17 fold enrichment (6-mer frequency, TF over GST control)
ETV2
  binding signal: 1.12 fold enrichment (6-mer frequency, TF over GST control)
ELF3
  binding signal: 1.2 fold enrichment (6-mer frequency, TF over GST control)
CRX
  binding signal: 1.58 fold enrichment (6-mer frequency, TF over GST control)
ETV1
  binding signal: 1.17 fold enrichment (6-mer frequency, TF over GST control)

## CCTCAA
FEV
  binding signal: 1.42 fold enrichment (6-mer frequency, TF over GST control)
ETV5
  binding signal: 1.42 fold enrichment (6-mer frequency, TF over GST control)
HSF1
  binding signal: 1.2 fold enrichment (6-mer frequency, TF over GST control)
SPIC
  binding signal: 1.46 fold enrichment (6-mer frequency, TF over GST control)
ELF4
  binding signal: 1.38 fold enrichment (6-mer frequency, TF over GST control)
ELK4
  binding signal: 1.35 fold enrichment (6-mer frequency, TF over GST control)
ETV2
  binding signal: 1.61 fold enrichment (6-mer frequency, TF over GST control)
ELF3
  binding signal: 1.54 fold enrichment (6-mer frequency, TF over GST control)
CRX
  binding signal: 1.15 fold enrichment (6-mer frequency, TF over GST control)
ETV1
  binding signal: 1.42 fold enrichment (6-mer frequency, TF over GST control)

## CCTCGC
FEV
  binding signal: 1.37 fold enrichment (6-mer frequency, TF over GST control)
ETV5
  binding signal: 1.51 fold enrichment (6-mer frequency, TF over GST control)
HSF1
  binding signal: 1.36 fold enrichment (6-mer frequency, TF over GST control)
SPIC
  binding signal: 1.46 fold enrichment (6-mer frequency, TF over GST control)
ELF4
  binding signal: 1.6 fold enrichment (6-mer frequency, TF over GST control)
ELK4
  binding signal: 1.62 fold enrichment (6-mer frequency, TF over GST control)
ETV2
  binding signal: 1.6 fold enrichment (6-mer frequency, TF over GST control)
ELF3
  binding signal: 1.56 fold enrichment (6-mer frequency, TF over GST control)
CRX
  binding signal: 1.16 fold enrichment (6-mer frequency, TF over GST control)
ETV1
  binding signal: 1.54 fold enrichment (6-mer frequency, TF over GST control)
